Measured values from PubChem BioAssay (NCATS).
Inconclusive results are not listed. The source made the active and inactive calls. Unless noted, calls follow the shape of the dose curve; as a rule, active = well fitted curve in the direction sought with a large enough effect; inconclusive = small, poorly fitted or top-dose-only effect, or another doubt; inactive = no such curve, though single readings can be large; an effect the other way counts as inactive or inconclusive.

Columns and labels:
[1] = Cytometric Cell-Based qHTS for Inhibitors of the mTORC1 Signaling Pathway in MEF (Tsc2-/-, p53-/-) Cells (AID 2660);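 also: Tsc2 and p53 null MEFs carrying empty vector with compound for 24 h; percent of cells above a phospho-rpS6 to PI ratio cutoff in each well; series mostly up to about 38 µM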
Summary of the method: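 Immunofluorescence qHTS of rpS6 Ser235/236 phosphorylation: MEFs (Tsc2-/-, p53-/-) treated 24 h, 37 C, in DMEM + 10% FBS. Alexa-488 signal normalized to PI count, referenced to rapamycin (7.5 nM) and DMSO; PI cell number recorded for viability.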

[2] = High Content Imaging Cell-Based qHTS for Inhibitors of the mTORC1 Signaling Pathway in MEF (Tsc2-/-, p53-/-) Cells (AID 2666);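 also: percent of cells scored positive for phospho-rpS6 Ser235/236 immunostaining by imaging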
Summary of the method: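 Inhibition of rpS6 phosphorylation is measured by immunofluorescence imaging in empty-vector Tsc2-/-, p53-/- mouse embryonic fibroblasts after 24 hrs compound exposure at 37 degree Celsius. Results are reported as % positive cells per well.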

[3] = High Content Imaging Cell-Based qHTS for Inhibitors of the mTORC1 Signaling Pathway in MEF Cells (AID 2667); also: potency is read from the fitted curve at half-maximal effect
Summary of the method: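 Fixed-cell imaging of phospho-S6 (Ser235/236, Alexa-488) after 24 hrs of compound treatment at 37 degree Celsius. Signal was normalized to Hoechst, and thresholds from the highest and lowest wells split cells into % active versus % non-active.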

[4] = Validation screen for small molecules that induce DNA re-replication in MCF 10A normal breast cells (AID 463097); also: nearly all actives have a fitted effect of over 60% in size
Summary of the method: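 250 MCF 10A cells/well; compound pin-transferred; 48 hr, 37 C, 5% CO2; Hoechst 40 min; imaged 405/500-530 nm. Hits = more high-intensity nuclei.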

[5] = target: Ubiquitin carboxyl-terminal hydrolase 2 (Homo sapiens) (UniProt O75604); experiment: qHTS Validation Assay for Inhibitors of Ubiquitin-specific Protease USP2a Using CHOP2 as the Reporter (AID 463106)
Summary of the method: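 Inhibition is expressed relative to NEM as the full-inhibition control, with concentration-response curves classed by fit quality, magnitude and activity. Enzyme (USP2 core, 10nM) meets 25nM Ub-CHOP2 after compound preincubation; readings are taken at 60min.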

[6] = target: DNA polymerase III PolC-type (Bacillus subtilis (strain 168)) (UniProt P13267); experiment: qHTS Validation Assay for the Inhibitors of DNA Replication in Gram-Positive Bacteria (AID 485295);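 also: reconstituted holoenzyme with PolC plus beta clamp SSB and primase; PicoGreen fluorescence of double-stranded DNA made on primed circular M13 template; series mostly up to about 57 µM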
Summary of the method: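 PicoGreen fluorescence (ex 480–485/em 535–540 nm) reports dsDNA synthesized on ssM13Gori template with dNTPs/NTPs. Enzyme: holoenzyme rebuilt from purified PolC, beta subunit, SSB and primase. Compound preincubated before substrate addition; RT throughout.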

[7] = target: Tumor susceptibility gene 101 protein (Homo sapiens) (UniProt Q99816); experiment: qHTS Validation Assay for Iinhibitors of HIV-1 Budding by Blocking the Interaction of PTAP/TSG101 (AID 485342; calls by dose curve)
Summary of the method: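 FP read-out: FITC-PTAP peptide, 50 nM final, binding Tsg101 binding domain, 10 uM final; 20 min r.t.; 10 mM HEPES pH 7.5, 0.15 M NaCl, 0.01% Tween 20, 3 mM EDTA, 0.1 mM TCEP.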

[8] = qHTS Validation Assay to Find Inhibitors of Chronic Active B-Cell Receptor Signaling (AID 485345; active = well fitted curve in the direction sought with a large enough effect in the main read-out, with a control signal flat, not every such curve was filed as active)
Summary of the method: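 TMD8 ABC-DLBCL cells with dox-inducible green luciferase–IκBα fusion and red native luciferase; compounds 46 uM–3 nM, 4 h at 37C with doxycycline in 0.5% FBS IMDM. Green/red ratio normalized to basal and 10 uM MG-132.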

[9] = Cytometry Cell-Based qHTS for Inhibitors of the mTORC1 Signaling Pathway in MEF cells (AID 2668);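 also: Tsc2-/- p53-/- mouse embryonic fibroblasts stably re-expressing wild-type Tsc2; percent cells positive for phospho-rpS6 Ser235/236 relative to propidium iodide stain; series mostly up to about 38 µM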
Summary of the method: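 Read-out: phospho-rpS6 Ser235/236 immunofluorescence normalized to propidium iodide intensity, scored as % active cells against a rapamycin (7.5 nM) threshold. Cells: Tsc2-/-, p53-/- MEFs stably expressing WT Tsc2, compound-treated 24 hrs at 37 degree Celsius.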

Measured: Potency

Tumor susceptibility gene 101 protein (Homo sapiens), sequence (Q99816 whole entry, looked up, the tested form may be a part): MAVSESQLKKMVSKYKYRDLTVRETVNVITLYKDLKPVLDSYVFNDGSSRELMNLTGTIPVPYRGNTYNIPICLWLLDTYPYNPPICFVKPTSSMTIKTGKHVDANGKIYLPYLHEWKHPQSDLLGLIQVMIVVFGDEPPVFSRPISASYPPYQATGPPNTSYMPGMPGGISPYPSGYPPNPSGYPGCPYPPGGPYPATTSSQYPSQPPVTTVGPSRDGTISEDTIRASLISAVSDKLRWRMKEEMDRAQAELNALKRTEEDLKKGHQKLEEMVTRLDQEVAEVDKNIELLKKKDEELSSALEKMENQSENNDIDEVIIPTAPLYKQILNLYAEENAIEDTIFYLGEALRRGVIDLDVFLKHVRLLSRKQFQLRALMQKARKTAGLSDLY
Ubiquitin carboxyl-terminal hydrolase 2 (Homo sapiens), sequence (O75604 whole entry, looked up): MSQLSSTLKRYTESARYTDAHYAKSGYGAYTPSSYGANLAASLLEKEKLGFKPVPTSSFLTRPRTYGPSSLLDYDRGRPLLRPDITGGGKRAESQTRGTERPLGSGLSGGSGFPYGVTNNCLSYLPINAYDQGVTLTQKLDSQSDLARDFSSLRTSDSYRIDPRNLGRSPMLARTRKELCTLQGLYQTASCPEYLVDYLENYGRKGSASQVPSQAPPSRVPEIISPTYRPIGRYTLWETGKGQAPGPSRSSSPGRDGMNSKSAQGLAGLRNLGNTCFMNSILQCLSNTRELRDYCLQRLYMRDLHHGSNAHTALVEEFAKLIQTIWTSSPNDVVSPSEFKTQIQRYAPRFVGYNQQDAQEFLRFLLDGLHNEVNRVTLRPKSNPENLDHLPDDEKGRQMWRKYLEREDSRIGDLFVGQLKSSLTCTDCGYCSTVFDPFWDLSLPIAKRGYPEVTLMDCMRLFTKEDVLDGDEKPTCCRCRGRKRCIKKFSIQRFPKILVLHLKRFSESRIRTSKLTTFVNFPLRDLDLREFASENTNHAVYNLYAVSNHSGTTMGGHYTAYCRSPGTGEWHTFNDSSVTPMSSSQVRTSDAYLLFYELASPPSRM
DNA polymerase III PolC-type (Bacillus subtilis (strain 168)), sequence (P13267 whole entry, looked up): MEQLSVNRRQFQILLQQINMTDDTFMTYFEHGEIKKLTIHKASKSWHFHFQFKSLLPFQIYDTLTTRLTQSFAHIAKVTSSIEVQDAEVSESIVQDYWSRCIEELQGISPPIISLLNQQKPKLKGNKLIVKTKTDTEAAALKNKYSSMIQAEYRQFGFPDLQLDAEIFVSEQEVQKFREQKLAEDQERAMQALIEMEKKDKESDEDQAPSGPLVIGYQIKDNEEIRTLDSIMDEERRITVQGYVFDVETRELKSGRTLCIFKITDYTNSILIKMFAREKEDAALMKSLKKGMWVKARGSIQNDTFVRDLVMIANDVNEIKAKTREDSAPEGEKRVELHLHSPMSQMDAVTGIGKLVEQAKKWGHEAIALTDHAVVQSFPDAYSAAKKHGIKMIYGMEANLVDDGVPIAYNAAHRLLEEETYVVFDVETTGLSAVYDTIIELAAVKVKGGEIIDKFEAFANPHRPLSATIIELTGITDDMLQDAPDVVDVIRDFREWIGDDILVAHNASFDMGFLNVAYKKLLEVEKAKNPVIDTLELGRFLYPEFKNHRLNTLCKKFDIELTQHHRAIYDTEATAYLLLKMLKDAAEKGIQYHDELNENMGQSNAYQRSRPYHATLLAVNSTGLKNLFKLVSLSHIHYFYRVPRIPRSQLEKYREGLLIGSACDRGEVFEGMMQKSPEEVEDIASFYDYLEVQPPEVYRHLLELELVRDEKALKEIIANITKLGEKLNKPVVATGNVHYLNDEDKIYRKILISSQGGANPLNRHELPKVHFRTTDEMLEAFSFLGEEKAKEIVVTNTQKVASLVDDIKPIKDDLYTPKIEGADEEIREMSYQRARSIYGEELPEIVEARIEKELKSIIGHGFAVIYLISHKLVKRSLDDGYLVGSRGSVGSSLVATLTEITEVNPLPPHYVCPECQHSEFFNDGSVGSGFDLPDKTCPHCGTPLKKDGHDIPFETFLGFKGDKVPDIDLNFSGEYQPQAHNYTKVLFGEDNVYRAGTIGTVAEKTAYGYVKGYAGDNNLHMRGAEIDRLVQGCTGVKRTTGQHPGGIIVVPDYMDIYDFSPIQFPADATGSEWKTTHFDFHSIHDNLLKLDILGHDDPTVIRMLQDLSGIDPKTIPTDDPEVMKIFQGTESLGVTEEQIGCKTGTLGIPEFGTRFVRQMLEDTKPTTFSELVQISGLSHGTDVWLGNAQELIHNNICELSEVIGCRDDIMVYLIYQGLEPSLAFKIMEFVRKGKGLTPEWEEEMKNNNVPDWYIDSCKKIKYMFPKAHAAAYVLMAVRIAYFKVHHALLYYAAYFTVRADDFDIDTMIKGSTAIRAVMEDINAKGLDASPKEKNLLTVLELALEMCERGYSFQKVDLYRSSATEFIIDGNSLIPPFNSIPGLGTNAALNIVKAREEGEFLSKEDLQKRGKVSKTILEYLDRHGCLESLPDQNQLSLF

CC(N)(Cc1ccc(O)cc1)C(=O)O (stereo not given)
inactive: [1] | [2] | [3] | [4] | [5] | [6] | [7] | [8]

N[C@H]1CONC1=O
inactive: [1] | [2] | [3] | [4] | [5] | [6] | [8]

CCN(CC)CCCCCCCCOC(=O)c1cc(OC)c(OC)c(OC)c1
inactive: [1] | [2] | [3] | [4] | [5] | [6] | [7]

C=CCN1CCc2cc(O)c(O)cc2C(c2ccccc2)C1 (stereo not given)
inactive: [1] | [2] | [3] | [4] | [5] | [6] | [7] | [8]

CC[C@@H]1Cc2cc(O)ccc2C2=C1c1ccc(O)cc1C[C@H]2CC
inactive: [1] | [2] | [3] | [5] | [6] | [7]

CN1CCC2(CCN3CCc4c(oc5ccccc45)C3C2)N(C)C1=O (stereo not given)
inactive: [1] | [2] | [9] | [5] | [6] | [7] | [8]

O=C(O)CCC/C=C\C[C@@H]1[C@@H](/C=C/[C@H](O)C2Cc3ccccc3C2)[C@@H](F)C[C@@H]1O
inactive: [1] | [2] | [9] | [5] | [6] | [7] | [8]

CC(=O)N[C@@H](Cc1c[nH]c2ccccc12)C(=O)OCc1cc(C(F)(F)F)cc(C(F)(F)F)c1
inactive: [1] | [2] | [3] | [5] | [6] | [8]

Cc1cccc(C(=O)NCN2CCN(c3ccccc3C#N)CC2)c1
inactive: [1] | [2] | [9] | [5] | [6] | [7] | [8]

CC(N)=NCCCC[C@@H](N)C(=O)O
inactive: [1] | [2] | [3] | [5] | [6] | [7] | [8]

Cc1cc(Cn2cnc3c2C[C@@H](C(=O)O)N(C(=O)C(c2ccccc2)c2ccccc2)C3)ccc1N
inactive: [1] | [2] | [3] | [5] | [6] | [7] | [8]

O=c1ccc2c(OCCCCc3ccccc3)c3ccoc3cc2o1
inactive: [1] | [2] | [9] | [5]

N=C(N)c1ccc(OCCCCCOc2ccc(C(=N)N)cc2)cc1 (tested in a mixture with another compound)
inactive: [1] | [2] | [5] | [6] | [7] | [8]
active: [3] 11.7 µM

COCc1nc2c([nH]1)c(=O)n(C)c(=O)n2CC(C)C
inactive: [1] | [2] | [3] | [5] | [6] | [7] | [8]
